According to paper PMC4336329 (PLoS ONE, 2015):
About 2,200 (0.71%) of roughly 310,000 compounds showed an effect of 50% or more. The effect is printed as a negative number. Only a selection was taken, and strong results are over-represented in it overall.

biological target: human ether-à-go-go-related gene (hERG) potassium channel (human, UniProt Q12809); experiment: primary screen, population patch clamp on CHO cells stably expressing hERG; higher = less effect of the substance
Sequence (Q12809 whole entry, looked up): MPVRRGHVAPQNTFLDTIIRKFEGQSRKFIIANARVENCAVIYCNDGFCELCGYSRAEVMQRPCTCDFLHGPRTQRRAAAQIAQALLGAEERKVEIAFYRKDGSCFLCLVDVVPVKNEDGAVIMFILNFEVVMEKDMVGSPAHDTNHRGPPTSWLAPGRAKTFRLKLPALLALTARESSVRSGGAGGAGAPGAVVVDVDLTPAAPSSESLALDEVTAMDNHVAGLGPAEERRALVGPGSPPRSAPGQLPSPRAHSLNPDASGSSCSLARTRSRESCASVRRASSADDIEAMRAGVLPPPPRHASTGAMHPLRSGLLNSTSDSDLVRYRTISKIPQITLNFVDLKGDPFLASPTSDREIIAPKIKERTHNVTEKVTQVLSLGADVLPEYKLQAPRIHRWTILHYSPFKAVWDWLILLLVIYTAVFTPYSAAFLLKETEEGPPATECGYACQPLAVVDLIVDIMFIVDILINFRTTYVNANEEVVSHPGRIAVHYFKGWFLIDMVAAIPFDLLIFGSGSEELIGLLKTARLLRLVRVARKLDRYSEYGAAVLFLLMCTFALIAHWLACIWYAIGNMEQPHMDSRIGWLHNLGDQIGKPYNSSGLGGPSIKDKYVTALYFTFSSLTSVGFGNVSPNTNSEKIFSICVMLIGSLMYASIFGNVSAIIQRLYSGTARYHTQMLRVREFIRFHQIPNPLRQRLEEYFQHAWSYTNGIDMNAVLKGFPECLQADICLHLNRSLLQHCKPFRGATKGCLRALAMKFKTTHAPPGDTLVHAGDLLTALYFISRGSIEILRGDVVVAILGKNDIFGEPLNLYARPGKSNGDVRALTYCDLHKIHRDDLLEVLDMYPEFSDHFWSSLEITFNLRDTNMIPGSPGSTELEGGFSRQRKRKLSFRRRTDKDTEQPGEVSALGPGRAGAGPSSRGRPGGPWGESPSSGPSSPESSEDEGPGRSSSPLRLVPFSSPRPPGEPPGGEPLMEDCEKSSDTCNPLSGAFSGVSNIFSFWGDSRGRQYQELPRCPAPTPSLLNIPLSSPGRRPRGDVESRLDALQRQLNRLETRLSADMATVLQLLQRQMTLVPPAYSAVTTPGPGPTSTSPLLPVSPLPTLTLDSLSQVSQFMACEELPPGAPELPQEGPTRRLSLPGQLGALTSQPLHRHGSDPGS

SMILES | hERG current change (%, negative = inhibition) at 1uM
Cc1oc(-c2cccc(Cl)c2)nc1CN1CCCC(C(=O)NCc2ccco2)C1 (stereo not drawn) | -45%
Cc1cccc(NS(=O)(=O)c2cccs2)c1 | 10.7%
CC(=O)Nc1ccc(CN(C)CC2CCCN(CCc3cccc(C(F)(F)F)c3)C2)cc1 (stereo not drawn) | -18.4%
Cc1cccc2cc(C#N)c(NCCNC(=S)NCCCN3CCOCC3)nc12 | 4.84%
COc1ccc(CN(C)CC(O)COC(c2ccc(OC)cc2)c2ccc(OC)cc2)cc1 (stereo not drawn) | -80.8%
N=c1c2c(-c3ccccc3)c(-c3ccccc3)n(Cc3ccco3)c2ncn1Cc1ccco1 | -26.8%
Cc1cc(-c2nn(-c3ccccc3F)cc2CN2CCN(c3ccncc3)CC2)c(C)s1 | -69.3%
S=c1[nH]nc(-c2ccncc2)n1/N=C/c1cccc(Cl)c1 | 8.7%
O=C(CN(C1CCCCC1)S(=O)(=O)c1ccc(Cl)cc1)NCc1cccnc1 | -60.6%
CC(=O)c1cc(C(=O)N2CCCC(CCC(=O)N(C)CCc3ccccn3)C2)cs1 (stereo not drawn) | 9.12%
O=C1c2ccccc2C(O)(c2ccccc2)N1C1CC1 (stereo not drawn) | -8.45%
O=c1[nH]c(=O)n(Cc2ccco2)c2c1C(C(F)(F)F)(C(F)(F)F)N=C(Cc1ccccc1)N2 | 6.17%
[O-]/C(=C(\C(=S)NCc1ccccc1)[n+]1ccccc1)c1ccc(Cl)s1 | 0.527%
O=C(NCCc1ccccc1)c1ccc(Cl)nc1 | 18%
CCC(=O)c1ccc(OCC(O)CNCc2ccc(F)cc2)cc1 (stereo not drawn) | -12.8%
COc1ccc(C2=NOC(C(=O)NCc3cccs3)C2)cc1 (stereo not drawn) | 21.3%
COc1cc2c(c(OC)c1OC)-c1c(cc3c(c1OC)OCO3)C[C@H](C)[C@@](C)(O)C2 | 17.5%
CNc1ccc(/C=C/C(=O)c2cccc3ccccc23)cc1[N+](=O)[O-] | 7.91%
O=C(Cn1nnc(-c2ccccc2-n2cnnn2)n1)c1ccccc1 | 5.12%
COc1nc(OC)nc(N2CCC(C(=O)NCc3ccco3)CC2)n1 | -0.721%
COc1cc2c(cc1OC)C(c1ccc([N+](=O)[O-])cc1)N(C(C)=O)CC2 (stereo not drawn) | 5.11%

SMILES | hERG current change (%, negative = inhibition) at 1uM
CC(=O)Nc1cccc(NC(=O)CSc2nccn2Cc2ccccc2)c1 | 14.4%
COc1ccc(C(=O)c2c3ccc(C(F)(F)F)cc3[n+]([O-])n2CCCC(N)=O)cc1 | -21.6%
Cc1ccc([C@H]2C(C#N)=C(N)Oc3cc(C)oc(=O)c32)o1 | 12.8%
Cc1ccccc1NC(=O)CCN1CCN(C/C=C/c2ccccc2)CC1 | -72%
O=C(Nc1cccc(Cl)c1)c1cncn1-c1ccc(F)cc1 | -52.8%
Cc1ccc(OCC(O)CNC2CCCC2)cc1C.Cl (stereo not drawn) | 8.86%
COc1ccc(S(=O)(=O)NCC(c2cccnc2)N2CCN(Cc3ccccc3)CC2)cc1 (stereo not drawn) | -26.7%
CN1CCCN(Cc2nc(-c3cccc(C(F)(F)F)c3)no2)CC1 | -15.4%
COc1ccccc1NC(=O)CN1CCN(CC(=O)Nc2ccc3c(c2)OCO3)CC1 | -67.3%
Cc1nc2cc(NCc3nc4ccccc4n3Cc3ccccc3)ccc2n1C | -61.7%
Cc1ccc(C)c2[nH]c(=O)c(CN(CCN3CCCC3)C(=O)Nc3cccc(Cl)c3)cc12 | -35.6%
Cc1nc2c(C(=O)N3CCCC3)cnn2c(C)c1Cc1c(F)cccc1Cl | -11.4%
CCN1/C(=C/c2ccc3ccccc3[n+]2CCCS(=O)(=O)[O-])C=Cc2cc(C)ccc21 | 13%
O=C(NC1CCN(Cc2ccc(Cl)cc2Cl)CC1)c1ccccc1 | -6.37%
COc1ccc(C(=O)C2CCCN(Cc3ccsc3)C2)cc1OC (stereo not drawn) | -38.5%
O=C(CSc1nnc(-c2ccncc2)o1)Nc1nncs1 | 15.3%
COc1ccc(CC(=O)Nc2ccc(-c3noc(-c4ccccc4OC)n3)cc2)cc1 | -11.7%
O=C(c1ccco1)N1CCN(c2ccc(Cl)cc2)CC1 | -5.03%
CCOC(=O)C1CCCCN1Cc1cc(Cl)ccc1O (stereo not drawn) | 4.99%
CCN(CC)S(=O)(=O)c1ccc(N2CCOCC2)c(NS(=O)(=O)c2cc(C(C)(C)C)ccc2C)c1 | 6.68%
c1ccc2[nH]c(NCCCN3CCOCC3)nc2c1 | 14.6%

SMILES | hERG current change (%, negative = inhibition) at 1uM
COc1cc(CN2CCN(Cc3ccc([N+](=O)[O-])cc3)CC2)c([N+](=O)[O-])cc1OC.O=C(O)C(=O)O | -25.4%
Cc1nc2ccccc2c(=O)n1Cc1ccc([N+](=O)[O-])cc1 | -64.8%
COc1ccccc1S(=O)(=O)CC(O)COc1ccc(F)cc1Cl (stereo not drawn) | 12.6%
COCCn1c(C)cc(/C=C2\NC(=S)N(C)C2=O)c1C | 9.65%
COCCNC(=O)c1cccc(OC2CCN(Cc3ccc(C(=O)OC)cc3)CC2)c1 | 6.44%
CCOC(=O)N1CCN(C(=O)/C(=C/c2cccs2)NC(=O)c2ccc(OC)c(OC)c2)CC1 | -64.7%
O=C(CN1CCN(Cc2ccccc2)CC1)N=Nc1c(O)[nH]c2ccccc12 | -37.6%
O=c1oc(-c2ccco2)nc2sc3c(c12)CCCC3 | 11.5%
CCn1cnc2cc(NCc3nc4ccccc4n3Cc3ccccc3)ccc21 | -15.2%
CCOC(=O)C(C)Oc1ccc(C2NC(=O)NC(C)=C2C(C)=O)cc1Br (stereo not drawn) | 4.32%
CCN(C(=S)Nc1ccc(OC(F)F)cc1)C1CCCCC1 | -1.82%
O=C(CCC1COc2ccccc2O1)NCC1COc2ccccc2O1 (stereo not drawn) | 6.41%
CCN(CCn1cccn1)C(=O)c1cc(COc2ccc(F)c(F)c2)on1 | -27.1%
COc1ccc(F)cc1C(=O)C1CCCN(Cc2cccn2-c2ccccn2)C1 (stereo not drawn) | -89.9%
O=C(CSc1ncn[nH]1)c1cccc([N+](=O)[O-])c1 | 11.5%
Cc1cccc(-c2nc(CN3CCCC(C(=O)NC4CCCC4)C3)c(C)o2)c1 (stereo not drawn) | -26.4%
Cl.O=[N+]([O-])c1ccc(OCC(O)CNC2CCCC2)cc1 (stereo not drawn) | -30.3%
COc1ccc(CN(C(=O)CN2C(=O)c3ccccc3S2(=O)=O)C(C(=O)NCC2CCCO2)c2ccco2)cc1 (stereo not drawn) | -2.31%
Cc1ccc(OCC(O)CNCc2ccc(F)cc2)cc1 (stereo not drawn) | -14.2%
COc1ccc(C(=O)N2CCN(Cc3ccccc3)CC2)cc1[N+](=O)[O-] | -22.3%
Cc1sc2ncnc(NCC(C)(C)N3CCOCC3)c2c1C | -63.6%

SMILES | hERG current change (%, negative = inhibition) at 1uM
CCCn1c2ccccc2c2cnn(CC(=O)N3CCOCC3)c(=O)c21 | 7.27%
Br.O=C(CN1CCCCC1)c1ccc(OC(F)F)cc1 | -63.4%
Cc1ccc(Cn2ncc3c(NCCN(C)C)ncnc32)cc1 | 1.2%
CCCn1c(=NC(=O)c2ccco2)c(C(=O)OCC)cc2c(=O)n3ccccc3nc21 | -6.68%
COc1ccc(N2CCN(CCCNC(=O)Nc3ccccc3)CC2)cc1 | -50.5%
CCOC(=O)C1(C)Oc2ccc(S(=O)(=O)CC)cc2NC1=O (stereo not drawn) | 16.3%
COc1ccc(NC(=O)COc2cccnc2[N+](=O)[O-])cc1OC | 15.8%
Cc1ccc(S(=O)(=O)NCC2CCC(C(=O)NCCCN3CCCC3=O)CC2)cc1 (stereo not drawn) | 11.2%
Nc1ccc(OCCc2ccccc2)cc1 | 11.5%
COCCn1c(SCc2ccccc2)nc2c1c(=O)[nH]c(=O)n2C | 11.8%
COc1ccc(/C=C/CN2CCC(n3nccc3NC(=O)C3CC3)CC2)cc1 | -59.6%
COc1ccc(CN2CCN(c3ccccn3)CC2)c(OC)c1C.O=C(O)C(=O)O | 5.42%
COc1ccccc1NS(=O)(=O)c1cc(NC(=O)C2CC2)ccc1N1CCOCC1 | 19.5%
Cc1cc(OCCCCOc2ccc(S(N)(=O)=O)c(C)c2)ccc1S(N)(=O)=O | 12.7%
COCCCNC(=O)Cn1c(=O)n(CCCCCC(=O)Nc2ccccc2)c(=O)c2sccc21 | 14%
COc1ccccc1OCCCC(=O)NC(C)c1ccccc1 (stereo not drawn) | 8%
O=C(CNC(=O)c1ccc(F)cc1)c1ccc(Cl)cc1 | 19.6%
CN(C)C(=S)NC(=NCc1ccc([N+](=O)[O-])cc1)c1ccccc1 | -60.3%
CCC(=O)Nc1nnc(S(=O)(=O)N(CC)c2ccc(OC)cc2)s1 | 23.9%
CC(=O)c1ccccc1NS(C)(=O)=O | 9.61%
COc1ccc2[nH]cc(CCNC(=O)CCC3CCCCC3)c2c1 | 1.77%
